Reference: PubChem BioAssay AID1224855 (National Center for Advancing Translational Sciences (NCATS), 2016)
Results filed as inconclusive are left out. The source made the active and inactive calls. Calls follow the shape of the dose curve; as a rule, active = well fitted inhibition curve with a large enough effect; inconclusive = small, poorly fitted or top-dose-only effect; inactive = no such curve, though single readings can be large or run the other way.

Experiment: Confirmation assay for measurement of the activity of small molecule inhibitors on Zika virus induced Caspase-3 activity in human iPSC derived neural progenitor cells (hNPCs)
Conditions: hNPC ZIKV-induced caspase-3/7, Caspase-Glo luminescence, 6 h; series mostly up to 46.1 µM
Source text: National Center for Advancing Translational Sciences [NCATS] Johns Hopkins University School of Medicine Florida State University Assay Overview: Increase in the Caspase-3 activity indicates an activation of apoptosis cell death pathway caused by Zika virus infection in certain types of neuronal cells including human neural progenitor cells (hNPCs), astrocytes, and astrocytoma cell line (SNB-19). This cell-based caspase-3 activity assay measures the increased caspase-3 activity in the human iPSC derived neural progenitor cells (hNPCs) after a 6-hour Zika virus infection with a luminescence readout. A decrease in the luminescence signal in this assay by small molecule treatment indicates an inhibitory effect of that small molecule on the Zika virus induced caspase-3 activity that may correlate with its effect on reduction of Zika virus caused cell death.
Assay Protocol Summary: The medium for hNPCs consists of DMEM/F12, N2 supplement (ThermoFisher, Cat.# 17502048), NEAA (ThermoFisher, Cat. # 11140050), 2 ug/ml heparin, 2 uM cyclopamine, and B27 (ThermoFisher, Cat. # 17504044). A Caspase-Glo 3/7 assay kit (catalog number G8092; Promega, Madison, WI) was used to detect caspase-3 activity induced by Zika virus infection in human cells. The reagent mixture was reconstituted as described in the protocol from the manufacturer. Polystyrene tissue culture treated and PDL coated white plates were obtained from Greiner Bio-One (Monroe, NC). Cells were seeded in 384- or 1536-well assay plates and cultured at 37 C with 5% CO2 for 16 to 20 hours. The typical cell seeding density in the 1536-well plate assay is 350 cells/well in 3 ul medium for hNPCs in tissue culture treated plates. Compounds were added to cells and incubated for one hour before addition of ZIKV solution to cells (2 FFU/cell). After incubation at 37 C with 5% CO2 for 6 hours, the reagent mixture of Caspase-Glo 3/7 assay kit was added to each well, followed by incubation at room temperature for 30 minutes. The luminescence intensity of the assay plates was measured using a ViewLux plate reader (PerkinElmer). Data were normalized by using the cell-containing wells without ZIKV as a negative control (0% induction of caspase 3/7 activity) and wells containing ZIKV infected cells (Caspase-3 activity induced) as a positive control (100% induction of caspase 3 activity). The percentage inhibitions of the increased Caspase-3 activity by small molecule inhibitors were then calculated.

Potency, active:
Cc1cc(O)c2c(c1)C(=O)c1cc(O)cc(O)c1C2=O 1.95 µM, Cc1oncc1C(=O)Nc1ccc(C(F)(F)F)cc1 1.38 µM, CC(=O)Oc1ccccc1C(=O)Nc1ncc([N+](=O)[O-])s1 1 µM, COc1ccc(C=CC(=O)Nc2ccccc2C(=O)O)cc1OC 17.3 µM, COc1ccc(NC(=O)/C=C/c2ccc(Cl)cc2)cc1 2.45 µM, O=C(O)CCC(=O)c1ccc(-c2ccccc2)cc1 19.5 µM, Oc1ccc(/C=C/c2cc(O)cc(O)c2)cc1 6.15 µM, O=C(Nc1ncc([N+](=O)[O-])s1)c1cccs1 1.23 µM, O=C(c1ccccc1)c1ccc2n1CCC2C(=O)O (stereo not given) 13.8 µM, CC(C)(C)COc1ccc(-n2cc(C(=O)O)cn2)cc1C#N 22.4 µM, Cc1cccc(C#Cc2ccccc2)n1 3.46 µM, Cc1cccc(/C=C/c2ccccc2)n1 8.69 µM, CC(=Cc1ccccc1)C=C1SC(=S)N(CC(=O)O)C1=O 15.5 µM, N#C/C(=C\c1ccc(O)c(O)c1)C(=O)Nc1ccccc1 15.5 µM, O=C(Nc1ccc([N+](=O)[O-])cc1Cl)c1cc(Cl)ccc1O 1.73 µM, C[C@H](NC(=O)C(=O)Nc1ccccc1C(C)(C)C)C(=O)N[C@@H](CC(=O)O)C(=O)COc1c(F)c(F)cc(F)c1F 0.245 µM, COc1ccc(-c2coc3cc(O)ccc3c2=O)cc1 8.69 µM, COc1cc2nc(N3CCN(C(=O)C4CCCO4)CC3)nc(N)c2cc1OC (stereo not given) 9.75 µM, CC(C)Oc1ccc2c(=O)c(-c3ccccc3)coc2c1 6.15 µM, O=C(Nc1ccc(C(=O)O)c(O)c1)c1ccccc1 4.35 µM, O=c1c2ccccc2nc2n1CCc1c-2[nH]c2ccccc12 4.35 µM

Potency, inactive:
Cc1c(C(=O)O)c(O)cc2c1C(=O)c1c(O)c([C@@H]3O[C@H](CO)[C@@H](O)[C@H](O)[C@H]3O)c(O)c(O)c1C2=O, C[C@@H](N)c1ccc(C(=O)Nc2ccnc3[nH]ccc23)cc1, Nc1ccc(O)c(C(=O)O)c1, O=c1oc2cc(O)ccc2s1, CCCCCNC(=O)N1CCC(CN(Cc2ccc(Cl)cc2)Cc2ccc([N+](=O)[O-])s2)C1 (stereo not given), O=S(=O)(O)CCSSCCS(=O)(=O)O, O=C(CS)Nc1ccccc1, CC[C@]1(O)C[C@H]2CN(CCc3c([nH]c4ccccc34)[C@@](C(=O)OC)(c3cc4c(cc3OC)N(C=O)[C@H]3[C@@](O)(C(=O)OC)[C@H](OC(C)=O)[C@]5(CC)C=CCN6CC[C@]43[C@@H]65)C2)C1, CCCCCCCC/C=C/C(=O)O, C=CCCCCCCCCC(=O)O, CC=CC[C@@H](C)C(=O)[C@H]1C(=O)N[C@@H](C(C)C)C(=O)N(C)CC(=O)N(C)[C@@H](CC(C)C)C(=O)N[C@@H](C(C)C)C(=O)N(C)[C@@H](CC(C)C)C(=O)N[C@@H](C)C(=O)N[C@H](C)C(=O)N(C)[C@@H](CC(C)C)C(=O)N(C)[C@@H](CC(C)C)C(=O)N(C)[C@@H](C(C)C)C(=O)N1C, CN1CC(=O)N2C(Cc3c([nH]c4ccccc34)[C@H]2c2ccc3c(c2)OCO3)C1=O (stereo not given in full), O=C(O)[C@H](CC(=O)N1C[C@@H]2CCCC[C@H]2C1)Cc1ccccc1, COc1ccnc2c1CCCCC2S(=O)c1nc2ccccc2[nH]1 (stereo not given), CCCCCCCCCCCC(=O)[O][Sn]([CH2]CCC)([CH2]CCC)[O]C(=O)CCCCCCCCCCC, CC(C)(C)OC(=O)CN(Cc1ccc(Cl)cc1)Cc1ccc([N+](=O)[O-])s1, N#CC1(c2ccc(NC(=O)c3cccnc3NCc3ccncc3)cc2)CCCC1, Cc1c(NC(=O)c2ccc(C(C)(C)C)cc2)cccc1-c1cn(C)c(=O)c(Nc2ccc(C(=O)N3CCOCC3)cc2)n1, N[C@H](CSC(c1ccccc1)(c1ccccc1)c1ccccc1)C(=O)O
